The results in this text go back to PubChem BioAssay (NCI).

Several values for one entry are separate records, joined by “and”; a condition that tells them apart may be missing. Equal values may be shown once. The panel holds about 83,000 compounds, 20% with a hit somewhere; the sample as a whole holds those more often.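 For each line, cells grew in 96-well plates with the test compound present at a single concentration for 48 hours.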 A number with no mark means an inactive call. Activity calls are given as the source filed them.

The first assay has as its system NCI/ADR-RES ovarian. Description: NCI-60 one-dose screen, 48 h (100 = growth as untreated, 0 = no growth, -100 = all killed). The note with it: 10 µM. How it is done:
Growth inhibition of the NCI/ADR-RES human […] tumor cell line is measured as a screen for anti-cancer activity. Cells are grown in 96 well plates and exposed to the test compound for 48 hours. Compounds are tested at a single concentration, which is 10^-5 M for most compounds. The reported endpoint is percent growth (GI% or GIPRCNT), where numbers from 0 - 100% represent growth inhibition, and numbers from -100% - 0 represent cell death. For example, a value of 40 represents 60% growth inhibition. A value of 0 means no net growth occurred over the course of the experiment. A value of -40 indicates 40% of cells at the beginning of the experiment died by the end of the experiment. A value of -100 means all cells are dead at the end of the experiment.
NCI-60 Human Tumor Cell Lines Screen was performed using the standard one-dose NCI protocol, which is described in more detail at https://dtp.cancer.gov/discovery_development/nci-60/default.htm.
Compounds with GIPRCNT values below 10 were considered active. Activity score was based on GIPRCNT using the following formula: […]
Score is 0 for GIPRCNT values of 100 or above, 50 for GIPRCNT values of 0, and 100 for GIPRCNT values of -100.
`O=C(Nc1c(Cl)cccc1Cl)Oc1cccc2cccnc12`: the growth was 13.5%.

In the case of `COc1ccc(-c2cscc2N)cc1`, the growth is 77.8%.

As to `O=C(Nc1cccc(Br)c1)Oc1cccc2cccnc12`, the growth was 103%.

Still in this assay, the particulars now being: 10 µM unless noted.
Consider `Oc1ccc(/C=N/NC(=S)Nc2ccccc2)nc1`, for which the growth was 3.65% (active).

In the case of `O=C1N[C@H]2[C@H](CS[C@H]2CCCCC(=O)N(CCP(c2ccccc2)c2ccccc2)CCP(c2ccccc2)c2ccccc2)N1`, the growth is 101%.

As to `CC(=Nc1ccc(N(C)C)cc1)c1ccccc1`, the growth was 74.7%.

For `O=C(Oc1cccc2cccnc12)c1ccccc1`, the growth was 87% and 106%.

`Oc1c(Br)cc(Cl)cc1C(c1cc(Cl)cc(Br)c1O)C(Cl)(Cl)Cl`: the growth was 7.13% (active).

For `O=C(CC1(O)C(=O)Nc2c(Cl)ccc(Cl)c21)c1ccc(Cl)cc1Cl` (stereo not given), the growth was 106%.

As to `N#CSCc1ccc(Cl)c(CSC#N)c1`, the growth is 45.5%.

For the molecule `CCC1OC(OC)C=CC1=O` (stereo not given), the growth was 111%.

On to `Cc1ccc2nc(-[n+]3cc4ccccc4cc3C)ccc2c1`, for which the growth is 109%.

Regarding `COc1ccccc1/C=C\C(=O)c1ccccc1`, the growth was 14.2%.

For the molecule `CC1(C)CC([P+](c2ccccc2)(c2ccccc2)c2ccccc2)=NN1`, the growth is 105%.

In the case of `CCN(CC)CCOc1ccc(-c2nc3cc(Cl)ccc3s2)cc1`, the growth is -26.1% (active).

In the case of `Cn1c2c(c3ccccc31)CCN1C[C@@H]3CCCC[C@H]3C[C@@H]21`, the growth is -36.1% (active).

On to `Cc1ccc2nc(C[n+]3ccc4ccccc4c3)ccc2c1`, for which the growth was 104%.

For the molecule `CCC(c1cccc(O)c1)C(CC)c1cccc(O)c1` (stereo not given), the growth is 72.1%.

For `C[n+]1c(/C=C/c2ccc([N+](=O)[O-])cc2)ccc2ccccc21`, the growth was 102%.

Regarding `Cc1c2ccccc2c(C)c2c1ccc1ccccc12`, the growth was 106%.

`Cc1ccnc(NC(c2ccccc2)c2ccc3cccnc3c2O)c1` (stereo not given): the growth is 22.4%.

Turning to `COc1cc(/C=C/C(C)=O)ccc1O`, the growth was 107% and 100%.

Take `CC1SC(=S)N(c2ccc(Cl)cc2)C1=O` (stereo not given): the growth is 103%.

On to `NC(=S)N/N=C/c1ccc(Cl)s1`, for which the growth was 108%.

Take `NC(=O)/C=C/C(=O)c1c(Cl)cccc1Cl`: the growth was -59.4% (active).

Consider `O=C1NC(=O)/C(=C/C=C/c2ccccc2)S1`, for which the growth is 42.9%.

`N#CSCC(=O)c1ccc(Cl)cc1`: the growth was -16.4% (active).

Consider `COc1ccc(N=N/N=c2\sc3cc(OC)ccc3n2C)cc1`, for which the growth is 109%.

Turning to `S=C(N/N=C/c1ccccn1)Nc1ccccn1`, the growth is 7.98% (active).

Regarding `Cc1ccc2c(ccc3c[n+]4c5ccccc5ccc4n32)c1`, the growth is 70.3%.

Turning to `O=C(/C=C/c1cccc(Cl)c1)c1ccccc1`, the growth is 105% and 88.8%.

`Cc1ccc(N=C=C(c2ccccc2)c2ccccc2)cc1`: the growth is 81.2%.

For the molecule `Oc1c(Cl)c2ccccc2c2ccccc12`, the growth is 67.6%.

For the molecule `O=C(/C=C\c1cc(Br)ccc1O)/C=C/c1cc(Br)ccc1O`, the growth is 7.59% (active).

With `COc1ccc2nc3cc(Cl)ccc3c(NCCNc3c4ccc(Cl)cc4nc4ccc(OC)cc34)c2c1`, the growth was -53.5% (active).

`COc1ccccc1OC(=O)Oc1ccccc1OC`: the growth is 114% and 95.8%.

In the case of `O=C1C2=C(Nc3cc([N+](=O)[O-])ccc3N2)OC1c1c2ccccc2cc2ccccc12` (stereo not given), the growth was 38.3%.

The same assay, now with this note: 100 µM.
Regarding `O=C(Nc1c(Cl)cccc1Cl)Oc1cccc2cccnc12`, the growth was 3.5% (active).

Consider `COc1ccc(-c2cscc2N)cc1`, for which the growth is 78.1%.

In the case of `O=C(Nc1cccc(Br)c1)Oc1cccc2cccnc12`, the growth is 4.89% (active).
